From PubChem BioAssay
Several values for one entry are separate records, joined by “and”; a condition that tells them apart may be missing. Equal entries are not always repeated.

Test: inducers of IRF3 signaling, differentiated THP-1 – cell-based, PMA-stimulated THP-1, luminescence (AID 1053176)
Details: PMA-differentiated THP-1, IRF3 reporter luminescence; active compounds read high; call rule not given here

Fraction signal, inactive:
CN1CCC(n2cnc(-c3ccc(F)cc3)c2-c2ccnc(Nc3ccccc3)n2)CC1 0.005, N#Cc1c(NC(=O)c2ccccc2F)sc2c1CCCC2 -0.0035, CC(=O)Nc1cccc(C#Cc2cncnc2Nc2ccc(OCc3cccc(F)c3)c(Cl)c2)c1 0.0085, CCOc1ccc2c(-c3ccnc(Nc4cc(OC)cc(C(F)(F)F)c4)n3)cnn2n1 -0.001, Nc1nccc(-c2c(-c3ccc(F)cc3)ncn2C2CCNCC2)n1 0.0105 and -0.008, NC(=O)c1ccc2c(-c3ccnc(NCCCO)n3)c(-c3ccc(F)cc3)nn2c1 0.003, Cn1cc(C2=C(c3cn(CCCSC(=N)N)c4ccccc34)C(=O)NC2=O)c2ccccc21 -0.0115, O=C1NC(=O)C(c2c[nH]c3ccccc23)=C1c1c[nH]c2ccccc12 -0.0025, Fc1cccc(COc2ccc(Nc3ncnc4sc(-c5ccco5)cc34)cc2Cl)c1 -0.0105, Cn1c(=O)c(Oc2ccc(F)cc2F)cc2cnc(NC3CCOCC3)nc21 -0.007, Fc1cccc(COc2ccc(Nc3ncnc4cc(-c5ccc[nH]5)sc34)cc2Cl)c1 -0.0045, C#Cc1cccc(Nc2ncnc3ccc(OCCCCNCCS(C)(=O)=O)cc23)c1 0.0175, Cn1cc(C2=C(c3cn(CCCN)c4ccccc34)C(=O)NC2=O)c2ccccc21 -0.0135, O=S1CCN(Cc2ccc(-c3ccc4ncnc(Nc5ccc(OCc6ccccc6)c(Cl)c5)c4c3)o2)CC1 -0.0035
